PubChem BioAssay (NCATS)
Records with an inconclusive call do not appear. Entries that show only a call come without a potency. Active and inactive are the calls of the source. The call rests on the fitted dose curve; in most records, active means well fitted inhibition curve with a large enough effect in the repeat runs; inconclusive means weak or mixed curves; inactive means flat fitted curve, though single readings scatter.

These molecules were tested against Cytochrome P450 2D6 (Homo sapiens) (UniProt P10635) (assay: Cytochrome P450 family 2 subfamily D member 6 (CYP2D6) small molecule antagonists: luciferase biochemical (cell-free) qHTS assay (AID 1645840; further: nearly all actives have a fitted effect of over 55% in size)). Conditions: P450-Glo CYP2D6 enzyme, luciferin luminescence, 1 h; series mostly up to 57.4 µM.
Summary of the method: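 P450-Glo luminescent screen: recombinant CYP2D6 enzyme–proluciferin substrate mix preincubated with compound 10 min at room temperature, then NADPH regeneration added for 1 h at room temperature. Detection reagent added for 20 min; luciferin light read as relative luminescence units.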
Potency means the concentration at half of the fitted maximal effect.

Cytochrome P450 2D6 (Homo sapiens), sequence (P10635 whole entry, looked up): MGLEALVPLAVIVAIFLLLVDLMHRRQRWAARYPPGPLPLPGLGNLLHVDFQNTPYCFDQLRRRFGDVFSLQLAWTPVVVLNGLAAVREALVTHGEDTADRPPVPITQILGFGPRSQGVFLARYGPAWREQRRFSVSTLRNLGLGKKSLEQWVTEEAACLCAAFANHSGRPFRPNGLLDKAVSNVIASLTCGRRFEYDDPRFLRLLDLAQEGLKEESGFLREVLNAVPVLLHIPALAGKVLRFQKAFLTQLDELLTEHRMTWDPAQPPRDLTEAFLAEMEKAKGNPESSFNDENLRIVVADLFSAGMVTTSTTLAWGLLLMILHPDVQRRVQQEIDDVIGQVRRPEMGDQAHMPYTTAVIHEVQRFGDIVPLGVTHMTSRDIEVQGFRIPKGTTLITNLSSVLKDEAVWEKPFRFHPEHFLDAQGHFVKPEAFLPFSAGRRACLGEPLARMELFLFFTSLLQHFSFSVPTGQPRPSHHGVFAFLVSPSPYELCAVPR

Compound	Potency
Cn1cnc2c(F)c(Nc3ccc(Br)cc3F)c(C(=O)NOCCO)cc21	inactive
COc1cc(C(C)C)c(Oc2cnc(NC(CO)CO)nc2N)cc1I	19 µM (active)
O=C1NC(O)CCN1[C@@H]1O[C@H](CO)[C@H](O)[C@H]1O (some centres not stated)	inactive
Cc1cc(O)c2c(c1)C(=O)c1cccc(O)c1C2=O	inactive
OCCNC1CCCc2c1[nH]c1ccc(-c3ccccc3)cc21 (configuration not stated)	15.1 µM (active)
O=C(Nc1cc2cc[nH]c2cn1)c1ccccc1	13.5 µM (active)
C#CCC(Cc1cnc2nc(N)nc(N)c2n1)c1ccc(C(=O)N[C@@H](CCC(=O)O)C(=O)O)cc1 (some centres not stated)	inactive
